Measured values reported in PubChem BioAssay.
Unmarked numbers belong to inactive results. For some of these results: Entries with a potency or affinity are not part of this list. Calls of active or inactive are those of the source. Unless noted, no rule for the calls is given here.

Tests used:
[1] = antimalarial activity against Dd2 strain (AID 2302;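 active = growth inhibition above 50% at the single 2 µM test dose, taken to imply half-maximal potency below 2 µM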;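 also: 0% = DMSO untreated growth and 100% = chloroquine plus artemisinin killed control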); details: P. falciparum Dd2 in RBCs, LDH growth readout, 72 h; at 2 µM; hits give high values
[2] = human hepatoma cell viability loss – ATP luminescence, cytotoxicity control for P. falciparum antimalarial project, primary screen (AID 2303;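 active = inhibition above 50%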;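 also: 0% = DMSO wells and 100% = digitonin-killed cells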); details: HepG2 viability, 24-48 h, at 10 µM, hits give high values
[3] = biological target: L-lactate dehydrogenase (Plasmodium falciparum (isolate CDC / Honduras)) (UniProt Q27743); assay: PfLDH activity inhibition – cell lysate, 3D7 strain, counter-screen for P. falciparum growth inhibition project (AID 2304);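 also: 0% = vehicle and 100% = reference inhibitor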; details: P. falciparum 3D7 crude extract, LDH APAD/NBT absorbance; at 2 µM; hits give high values
[4] = inhibition of 3D7 malaria parasite growth – strain 3D7 (AID 2306);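 also: 0% = DMSO wells and 100% = chloroquine plus artemisinin control wells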; details: P. falciparum 3D7 erythrocytic growth, LDH absorbance, 72 h; at 2 µM; hits give high values
[5] = biological target: Calcium-dependent protein kinase 1 (Plasmodium falciparum (isolate 3D7)) (UniProt P62344); assay: PfCDPK1 kinase inhibitors, biochemical, TCAMS library (AID 1159585; cut-off not given, nearly all actives have IC50 up to about 0.98 µM;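 also: inhibitors leave more ATP so luminescence rises with inhibition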); details: recombinant PfCDPK1, Kinase-Glo ATP depletion luminescence
[6] = biological target: Plasmodium falciparum protein kinase 6 (PK6, PF3D7_1337100) (UniProt Q8IDW1); assay: PfPK6 kinase inhibitors, biochemical, TCAMS library (AID 1159586); details: recombinant PfPK6, Kinase-Glo ATP depletion luminescence
[7] = biological target: Protein kinase 7 (PK7), Plasmodium falciparum 3D7 (PF3D7_0213400) (UniProt Q7YTF7); assay: inhibition of Plasmodium PK7 catalytic activity – biochemical, TCAMS antimalarial set, Kinase-Glo luminescence (AID 1159587); details: recombinant PfPK7, Kinase-Glo ATP depletion luminescence
[8] = biological target: Calcium-dependent protein kinase 4 (Plasmodium falciparum (isolate 3D7)) (UniProt Q8IBS5); assay: PfCDPK4 kinase inhibitors, biochemical, TCAMS library (AID 1159588; cut-off not given, nearly all actives have IC50 up to about 0.91 µM); details: recombinant PfCDPK4, Kinase-Glo ATP depletion luminescence
Sequence of Calcium-dependent protein kinase 4 (Plasmodium falciparum (isolate 3D7)) (Q8IBS5 whole entry, looked up): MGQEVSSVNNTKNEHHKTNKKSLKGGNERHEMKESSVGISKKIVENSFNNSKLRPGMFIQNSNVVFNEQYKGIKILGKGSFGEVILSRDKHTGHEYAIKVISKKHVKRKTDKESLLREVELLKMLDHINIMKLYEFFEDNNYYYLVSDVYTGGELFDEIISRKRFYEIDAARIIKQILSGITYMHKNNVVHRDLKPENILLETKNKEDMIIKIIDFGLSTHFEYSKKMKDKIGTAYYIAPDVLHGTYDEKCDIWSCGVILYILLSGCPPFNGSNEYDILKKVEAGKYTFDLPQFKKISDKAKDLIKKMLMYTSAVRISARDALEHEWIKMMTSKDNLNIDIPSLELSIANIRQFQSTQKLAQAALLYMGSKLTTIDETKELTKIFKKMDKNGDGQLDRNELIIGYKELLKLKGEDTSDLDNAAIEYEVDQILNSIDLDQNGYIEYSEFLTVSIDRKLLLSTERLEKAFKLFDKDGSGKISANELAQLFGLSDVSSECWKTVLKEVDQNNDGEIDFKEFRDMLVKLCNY

Sequence of L-lactate dehydrogenase (Plasmodium falciparum (isolate CDC / Honduras)) (Q27743 whole entry, looked up): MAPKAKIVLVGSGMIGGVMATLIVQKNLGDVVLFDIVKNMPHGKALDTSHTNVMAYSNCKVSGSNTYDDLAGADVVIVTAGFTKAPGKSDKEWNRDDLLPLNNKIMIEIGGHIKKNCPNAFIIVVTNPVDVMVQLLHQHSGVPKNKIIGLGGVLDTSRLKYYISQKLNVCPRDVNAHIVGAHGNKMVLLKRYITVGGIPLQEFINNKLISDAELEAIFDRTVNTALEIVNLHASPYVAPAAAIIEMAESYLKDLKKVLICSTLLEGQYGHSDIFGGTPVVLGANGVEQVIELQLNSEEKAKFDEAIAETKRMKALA
Sequence of Calcium-dependent protein kinase 1 (Plasmodium falciparum (isolate 3D7)) (P62344 whole entry, looked up): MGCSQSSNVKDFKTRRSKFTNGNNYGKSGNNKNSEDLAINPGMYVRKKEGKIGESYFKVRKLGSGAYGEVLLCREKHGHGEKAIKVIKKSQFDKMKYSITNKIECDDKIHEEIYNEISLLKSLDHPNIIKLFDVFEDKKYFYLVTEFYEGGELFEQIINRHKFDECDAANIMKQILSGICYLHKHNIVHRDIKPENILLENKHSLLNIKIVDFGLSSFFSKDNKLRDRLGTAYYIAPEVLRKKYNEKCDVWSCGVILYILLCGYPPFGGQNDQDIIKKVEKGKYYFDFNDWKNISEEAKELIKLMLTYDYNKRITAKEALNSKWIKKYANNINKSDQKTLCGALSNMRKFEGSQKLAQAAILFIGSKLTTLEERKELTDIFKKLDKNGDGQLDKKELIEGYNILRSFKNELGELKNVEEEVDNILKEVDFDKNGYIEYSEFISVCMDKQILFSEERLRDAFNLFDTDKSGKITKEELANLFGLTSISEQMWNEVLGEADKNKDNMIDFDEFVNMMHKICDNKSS
Sequence of Protein kinase 7 (PK7), Plasmodium falciparum 3D7 (PF3D7_0213400) (Q7YTF7 1-343): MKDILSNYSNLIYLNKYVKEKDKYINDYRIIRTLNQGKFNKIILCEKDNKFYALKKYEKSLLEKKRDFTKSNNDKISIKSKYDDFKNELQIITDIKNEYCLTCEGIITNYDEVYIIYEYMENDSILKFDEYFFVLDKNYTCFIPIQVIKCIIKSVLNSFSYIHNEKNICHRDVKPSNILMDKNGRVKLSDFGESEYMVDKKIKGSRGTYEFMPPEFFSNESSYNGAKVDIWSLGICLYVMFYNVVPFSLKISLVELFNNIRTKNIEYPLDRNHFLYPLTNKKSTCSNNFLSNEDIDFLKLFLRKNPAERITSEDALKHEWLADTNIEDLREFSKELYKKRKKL
Sequence of Plasmodium falciparum protein kinase 6 (PK6, PF3D7_1337100) (Q8IDW1 1-305): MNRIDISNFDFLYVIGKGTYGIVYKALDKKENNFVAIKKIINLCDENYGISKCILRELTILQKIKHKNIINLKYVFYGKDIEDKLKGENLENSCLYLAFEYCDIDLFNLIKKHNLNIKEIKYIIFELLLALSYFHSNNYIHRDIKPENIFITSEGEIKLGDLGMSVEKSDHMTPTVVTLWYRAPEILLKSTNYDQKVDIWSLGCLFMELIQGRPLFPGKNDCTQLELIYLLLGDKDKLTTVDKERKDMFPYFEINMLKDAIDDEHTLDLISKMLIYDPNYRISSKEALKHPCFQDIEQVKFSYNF

| Compound | growth inhibition [1] | inhibition [2] | inhibition [3] [%] | growth inhibition [4] | outcome [5] | outcome [6] | outcome [7] | outcome [8] |
| --- | --- | --- | --- | --- | --- | --- | --- | --- |
| Brc1ccccc1CNc1ccnc(NCCn2ccnc2)n1 | 33% | 72% (active) | 4 | 99% (active) | inactive | inactive | inactive | inactive |
| O=C(O)CNCC(O)c1ccccc1 (stereo not given) | -5% | 7% | -5 | 96% (active) | inactive | inactive | inactive | inactive |
| Fc1ccccc1COc1ccc(Nc2ncnc3ccc(-c4nnc(C(F)(F)F)o4)cc23)cc1Cl | 46% | 7% | 4 | 100% (active) | inactive | inactive | inactive | inactive |
| CC(C)n1ncc2c(C(=O)N3CCCc4ccccc43)cc(-c3ccccc3)nc21 | 82% (active) | 5% | 2 | 100% (active) | inactive | inactive | inactive | inactive |
| CC(Cc1ccc(OCCN2CCN(c3ccccc3)CC2)cc1)NCC(O)c1cccc(Cl)c1F (stereo not given) | 56% (active) | 40% | 6 | 92% (active) | inactive | inactive | inactive | inactive |
| NC(=O)c1cccc(C(=O)Nc2cccc(-c3ccc(-c4nc5ccccc5[nH]4)s3)c2)c1 | 69% (active) | 37% | 1 | 95% (active) | inactive | inactive | inactive | inactive |
| CN(C)c1ccc(CN2CCC(NC(=O)c3ccc(-c4cccc(C(F)(F)F)c4)s3)CC2)cc1 | 40% | 90% (active) | -4 | 97% (active) | inactive | inactive | inactive | inactive |
| Fc1cccc(COc2ccc(Nc3ncnc4ccc(C#C[C@H]5CCCN5)cc34)cc2Cl)c1 | 26% | 7% | -2 | 91% (active) | inactive | inactive | inactive | inactive |
| CS(=O)(=O)Nc1cccc(-c2cnc3[nH]cc(-c4cc(N)cc(C(=O)O)c4)c3c2)c1 | 96% (active) | 40% | 0 | 96% (active) | inactive | inactive | inactive | inactive |
| Cc1c(Cl)cccc1S(=O)(=O)Nc1cccc(CCN2CCC(N3CCCCC3)CC2)c1 | 82% (active) | 38% | -1 | 101% (active) | inactive | inactive | inactive | inactive |
| Nc1nc(N)c2c(ccc3c2cnn3S(=O)(=O)N2CCCC2)n1 | 3% | 70% (active) | 2 | 93% (active) | inactive | inactive | inactive | inactive |
| CCCNCc1ccc(-c2ccc(CN(CCOC)C(=O)CCc3ccc(OC)cc3)cc2)nc1 | 29% | 11% | -1 | 98% (active) | inactive | inactive | inactive | inactive |
| COc1ccc(CN(C)CCCc2ccc(NC(=O)Cc3ccc4nc(-c5ccccc5)ccc4c3)cc2)cc1OC | -2% | 10% | -3 | 98% (active) | inactive | inactive | inactive | inactive |
| CCCCCCSc1nnc(COc2cccc3ccccc23)n1-c1ccc(OC)cc1 | 100% (active) | 19% | 3 | 99% (active) | inactive | inactive | inactive | inactive |
| Cc1cc(-c2ccc3c(c2)CCN(CCC2CCC(NC(=O)/C=C/c4ccc(F)cc4)CC2)CC3)on1 (stereo not given) | 47% | 29% | -4 | 98% (active) | inactive | inactive | inactive | inactive |
| COc1cc2nccc(Nc3ccc(NC(=O)c4ccc(C)cc4)c(O)c3)c2cc1OC | 77% (active) | 96% (active) | 1 | 101% (active) | inactive | inactive | inactive | inactive |
| COc1ccc2nccc([C@@H](O)CN3CCC(NCC(O)Cc4ccccc4)CC3)c2c1 (stereo not given in full) | 6% | 5% | -3 | 98% (active) | inactive | inactive | inactive | inactive |
| Cc1ccc(NC(=O)c2cc([N+](=O)[O-])ccc2NCc2cccnc2)cc1Cl | 58% (active) | 9% | -5 | 86% (active) | inactive | inactive | inactive | inactive |
| Cc1nc2ccc3ccc(CN(C)c4ccc(C(=O)N[C@@H](CCC(=O)O)C(=O)O)cc4)cc3c2c(=O)[nH]1 | 27% | 42% | 1 | 95% (active) | inactive | inactive | inactive | inactive |
| COc1ccccc1C1CCN(C2CCC(NC(=O)/C=C/c3ccc(F)c(F)c3)CC2)CC1 (stereo not given) | 9% | 49% | 1 | 94% (active) | inactive | inactive | inactive | inactive |
